Data reported in PubChem BioAssay AID1347420 (Sanford-Burnham Center for Chemical Genomics, 2020).
Out of some 1,300 compounds screened, about 980 (75%) were called active. About 4% were inconclusive and are not listed. The list shows a part of the results. A number with no mark means an inactive call.

Molecular target: Sulfhydryl oxidase 1 (Homo sapiens) (UniProt O00391)
Experiment: inhibition of human sulfhydryl oxidase QSOX1 – biochemical, HyperBlu H2O2 luminescence, HTS, primary screen (AID 1347420); also: values above 100% were filed as inconclusive
Settings: recombinant QSOX1, HyperBlu H2O2 luminescence; at 12.5 µM; active compounds read high; active = any value above zero

Chain of Sulfhydryl oxidase 1 (Homo sapiens) (O00391 whole entry, looked up): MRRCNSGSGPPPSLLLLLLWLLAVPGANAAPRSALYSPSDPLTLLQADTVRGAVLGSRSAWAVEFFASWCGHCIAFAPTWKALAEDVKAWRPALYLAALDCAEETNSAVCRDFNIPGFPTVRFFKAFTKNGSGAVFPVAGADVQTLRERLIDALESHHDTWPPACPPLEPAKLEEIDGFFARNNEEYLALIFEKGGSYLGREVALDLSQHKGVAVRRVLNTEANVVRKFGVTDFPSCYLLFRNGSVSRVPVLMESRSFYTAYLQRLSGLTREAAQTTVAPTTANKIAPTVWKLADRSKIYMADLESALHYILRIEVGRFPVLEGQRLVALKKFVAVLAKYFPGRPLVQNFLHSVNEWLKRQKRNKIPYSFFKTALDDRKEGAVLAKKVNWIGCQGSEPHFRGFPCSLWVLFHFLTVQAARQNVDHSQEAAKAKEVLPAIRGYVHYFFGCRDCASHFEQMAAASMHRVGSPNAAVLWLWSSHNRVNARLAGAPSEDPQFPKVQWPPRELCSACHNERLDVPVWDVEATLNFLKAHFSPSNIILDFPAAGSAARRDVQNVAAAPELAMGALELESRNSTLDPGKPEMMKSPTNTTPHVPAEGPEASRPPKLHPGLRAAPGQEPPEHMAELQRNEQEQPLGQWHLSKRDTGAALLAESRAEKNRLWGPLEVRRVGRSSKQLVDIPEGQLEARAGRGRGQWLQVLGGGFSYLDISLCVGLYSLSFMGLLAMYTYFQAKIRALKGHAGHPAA

SMILES	inhibition
Oc1cc(O)c2c(c1)O[C@H](c1ccc(O)c(O)c1)[C@@H](O)C2	72.1% (active)
Cc1cc2c(C(C)C)c(O)c(O)c(C=O)c2c(O)c1-c1c(C)cc2c(C(C)C)c(O)c(O)c(C=O)c2c1O	74.3% (active)
NCC1OC(O[C@@H]2[C@H](O)C(OC3C(O)C(N)CC(N)C3OC3OC(CO)C(O)C(O)C3N)O[C@@H]2CO)C(N)C(O)C1O (some centres undefined)	-0.2%
CCc1cccc2c3c([nH]c12)C(CC)(CC(=O)O)OCC3 (centres undefined)	-6%
CC1CCN=C(N)S1 (centres undefined)	29.6% (active)
O=C1CC2(CCCC2)CC(=O)N1CCCCN1CCN(c2ncccn2)CC1	-6.6%
Cc1cccc(/C=C/c2ccccc2)n1	3.6% (active)
COc1ccc(NC(=O)/C=C/c2ccc(Cl)cc2)cc1	18% (active)
CC(=O)OCC(=O)[C@@]1(O)CC[C@H]2[C@@H]3CCC4=CC(=O)CC[C@]4(C)[C@H]3C(=O)C[C@@]21C	6.5% (active)
CC1=NS(=O)(=O)c2cc(Cl)ccc2N1	34.8% (active)
O=C(O)C1CCNCC1	1.7% (active)
CCC1C(=O)OCC1Cc1cncn1C (centres undefined)	-0.2%
CCN1CCCC1CNC(=O)c1cc(S(=O)(=O)CC)c(N)cc1OC (centres undefined)	3.7% (active)
Clc1ccc2c(c1)C(N1CCNCC1)=Nc1ccccc1O2	21.3% (active)
CN(C)C/C=C(/c1ccc(Br)cc1)c1cccnc1	-9.2%
CN(C)c1nc2c(Br)c(Br)c(Br)c(Br)c2[nH]1	46.6% (active)
CN(C)CCCN1c2ccccc2CCc2ccc(Cl)cc21	-0.4%
C[C@H]1c2cccc(O)c2C(O)=C2C(=O)[C@]3(O)C(O)=C(C(N)=O)C(=O)[C@@H](N(C)C)[C@@H]3[C@@H](O)[C@@H]21	39.9% (active)
COCCOC(=O)C1=C(C)NC(C)=C(C(=O)OC(C)C)C1c1cccc([N+](=O)[O-])c1 (centres undefined)	16.8% (active)
Cc1nc2n(c(=O)c1CCN1CCC(c3noc4cc(F)ccc34)CC1)CCCC2O (centres undefined)	0%
COc1cc(CNC(=O)CCCCCCC(C)C)ccc1O	15.1% (active)
C[C@@H]1C(=O)NC2=Nc3cccc(Cl)c3CN21	3.4% (active)

SMILES	inhibition
O=C(O)COCCN1CCN(C(c2ccccc2)c2ccc(Cl)cc2)CC1 (centres undefined)	6.6% (active)
COc1cc(N)c(Cl)cc1C(=O)OCCN1CCCCC1	-7.9%
CC(C)NCC(O)c1ccc(NS(C)(=O)=O)cc1 (centres undefined)	4.1% (active)
CCCOC(=O)c1c(-c2ccccc2)nc(CC)c(C(=O)SCC)c1CCC	-2.7%
Nc1ccc(CCNc2ncnc3c2ncn3C2OC(CO)C(O)C2O)cc1 (centres undefined)	36.3% (active)
C[C@H](O)C(=O)C1=Nc2c(nc(N)[nH]c2=O)NC1	9.2% (active)
COc1nc(C)nc(Cl)c1NC1=NCCN1	12.9% (active)
COc1cc2nc(N3CCN(C(=O)OCc4ccccc4)C(C(=O)NC(C)(C)C)C3)nc(N)c2cc1OC (centres undefined)	0.6% (active)
COc1ccc(/C=C2\COc3ccc(C)cc3C2=O)cc1O	75.9% (active)
CN=c1nc(-c2ccccc2)n(-c2ccccc2)s1	25.4% (active)
c1cnc(N2CCN(Cc3ccc4c(c3)OCO4)CC2)nc1	-5.6%
CC(C)NCC(O)c1cc(O)cc(O)c1 (centres undefined)	8.3% (active)
OCC1NCC(O)C(O)C1O (centres undefined)	14.4% (active)
CN1C2CC(OC(=O)[C@H](CO)c3ccccc3)CC1C1OC12 (some centres undefined)	10.8% (active)
COc1ccccc1N1CCN(CC(O)COc2cccc3ccccc23)CC1 (centres undefined)	11.9% (active)
CCN(CC)CCNC(=O)c1cc(S(C)(=O)=O)ccc1OC	0.6% (active)
Cc1ccccc1C(OCCN(C)C)c1ccccc1 (centres undefined)	2.5% (active)
CCN(CC)CCn1c(=O)c(Cc2ccc(OC)cc2)nc2ccccc21	11.3% (active)
CSc1ccccc1N1CCN(CCCCCC(=O)NC2CCCc3ccccc32)CC1 (centres undefined)	11.3% (active)
NOCC(=O)O	3% (active)
O=C(N[C@@H](Cc1ccccc1)C(=O)CCl)OCc1ccccc1	0.2% (active)
Cc1cn([C@H]2C[C@@H](N=[N+]=[N-])[C@@H](CO)O2)c(=O)[nH]c1=O	18.1% (active)

SMILES	inhibition
COc1cc2c(cc1OC)C1CC(=O)C(CC(C)C)CN1CC2 (centres undefined)	6.3% (active)
NC(=O)c1ccccc1	-9.9%
Nc1nc2ccc(Cl)cc2c2nc(-c3ccco3)nn12	27.7% (active)
O=C(OCCN1CCOCC1)C1(c2ccccc2)CCCCC1	14.9% (active)
Oc1cc2c(cc1O)C(c1ccccc1)CNCC2 (centres undefined)	57.5% (active)
COc1cccc(OC)c1OCCNCC1CSc2ccccc2O1 (centres undefined)	-4.6%
CCCCNc1ccc(C(=O)OCCN(C)C)cc1	9.2% (active)
NC(N)=Nc1nc(CSCC/C(N)=N/S(N)(=O)=O)cs1	19.1% (active)
O=P(O)(O)C(Cl)(Cl)P(=O)(O)O	-4.1%
Nc1ccn([C@H]2CC[C@@H](CO)O2)c(=O)n1	9.9% (active)
CC(N)=O	37.1% (active)
CCCCCCCCCCCCCCSCC(=O)O	9.4% (active)
COc1cccc(C(=O)NCCN2CCN(c3ccc(Cl)cc3)CC2)c1	45.7% (active)
Cc1cc(NC(=O)Nc2ccc3c(ccn3C)c2)sn1	13.4% (active)
N#C/C(=C\c1ccc(-c2cc(Cl)ccc2Cl)o1)C(=O)Nc1cccc2ncccc12	6.8% (active)
CC(C(=O)O)c1ccc(CC2CCCC2=O)cc1 (centres undefined)	13.5% (active)
CCCn1c(=O)c2[nH]c(-c3ccc(OCC(=O)NCCN)cc3)nc2n(CCC)c1=O	-3.6%
CN(C)CC/C=C1\c2ccccc2COc2ccccc21	5% (active)
CCOC(=O)C12CC1/C(=N/O)c1ccccc1O2 (centres undefined)	11.7% (active)
CN(CC[C@@H](Oc1ccc(C(F)(F)F)cc1)c1ccccc1)CC(=O)O	21.6% (active)
N[C@@H](Cn1ccc(=O)c(O)c1)C(=O)O	10.1% (active)
C=CCn1c(=O)c2c(nc(-c3ccc(S(=O)(=O)O)cc3)n2C)n(C)c1=O	1.4% (active)

SMILES	inhibition
Cc1cn([C@H]2C=C[C@@H](CO)O2)c(=O)[nH]c1=O	21.2% (active)
NCCCCCC(=O)O	40% (active)
O=[N+]([O-])c1ccc(CSc2ncnc3c2ncn3[C@@H]2O[C@H](CO)[C@H](O)C2O)cc1 (some centres undefined)	33.9% (active)
CNCCC(Oc1ccc(C(F)(F)F)cc1)c1ccccc1 (centres undefined)	-9.7%
C[C@H]1O[C@@H](n2cc(F)c(=O)[nH]c2=O)[C@H](O)[C@@H]1O	20% (active)
CC(=O)/C(C)=N/O	-16.7%
CCCCCCCC/C=C\CCCCCCCC(=O)NCc1ccc(O)c(OC)c1	8% (active)
Nc1ncnc2c1c(-c1ccc(Oc3ccccc3)cc1)cn2C1CCCC1	7.6% (active)
C=C(C)C1CC=C(C(=O)O)CC1 (centres undefined)	-10.6%
COc1cc2c(cc1OC)-c1cc(=Nc3c(C)cc(C)cc3C)n(C)c(=O)n1CC2	4.4% (active)
COc1ccc(-c2cc3ncc(C)n3c(Nc3ncccc3C(N)=O)n2)cc1OC	20.4% (active)
C=C1N=C(N=NC2=C(S(=O)(=O)[O-])[C+]=C(S(=O)(=O)[O-])[C+]=C2)[C+](COP(=O)([O-])O)C(C=O)=C1O	6.1% (active)
CCCN(CC1CC1)c1nc(C)nc(Nc2c(Cl)cc(Cl)cc2Cl)c1Cl	3.7% (active)
NC(=O)C1=C[N+](=C2OC(COP(=O)(O)OP(=O)([O-])OC[C@H]3O[C@@H](n4cnc5c(N)ncnc54)C(OP(=O)(O)O)[C@H]3O)C(O)C2O)C=CC1 (some centres undefined)	-12.9%
CN1[C@@H](CC(=O)c2ccccc2)CCC[C@H]1C[C@H](O)c1ccccc1	15.5% (active)
CCCCS(=N)(=O)CC[C@H](N)C(=O)O (some centres undefined)	-12.9%
CCOC(=O)C1=C(C)NC(C)=C(C(=O)OC)C1c1cccc([N+](=O)[O-])c1 (centres undefined)	14% (active)
O=C(O)C1=CCNCC1	0.2% (active)
Oc1cc2c(cc1O)CN(C(=S)NCCc1ccc(Cl)cc1)CCC2	83.2% (active)
O=C(O)CN(CCOCCOCCN(CC(=O)O)CC(=O)O)CC(=O)O	13.4% (active)
O=C1Cc2cc(CCN3CCN(c4nsc5ccccc45)CC3)c(Cl)cc2N1	-10.1%
Cc1ccccc1N1C(=O)c2cc(S(N)(=O)=O)c(Cl)cc2NC1C (centres undefined)	9.2% (active)

SMILES	inhibition
Nc1ccc(-c2ccc3ccccc3n2)cc1	54.7% (active)
O=C(O)C1=CCCN(CCON=C(c2ccccc2)c2ccccc2)C1	-7.5%
CCC1(O)CC2CN(CCc3c([nH]c4ccccc34)[C@@](C(=O)OC)(c3cc4c(cc3OC)N(C=O)C3[C@]45CCN4CC=C[C@@](CC)([C@@H](OC(C)=O)[C@]3(O)C(=O)OC)[C@H]45)C2)C1 (some centres undefined)	2.9% (active)
COC(=O)C1=C(C)NC(C)=C(C(=O)OC(C)(C)CN(C)CCC(c2ccccc2)c2ccccc2)C1c1cccc([N+](=O)[O-])c1 (centres undefined)	21.8% (active)
CC(C)NCC(O)COc1ccc(CC(N)=O)cc1 (centres undefined)	7.4% (active)
Cn1c(=O)c2c(nc(/C=C/c3cccc(Cl)c3)n2C)n(C)c1=O	8.5% (active)
C1COC(NC(C2CC2)C2CC2)=N1	-6.7%
CC(=O)N[C@@H](Cc1c[nH]c2ccccc12)C(=O)OCc1cc(C(F)(F)F)cc(C(F)(F)F)c1	4.9% (active)
COc1ccc(CCN(C)CCc2ccc(OC)c(OC)c2)cc1OC	8% (active)
CC(C(=O)O)c1cccc(C(=O)c2ccccc2)c1 (centres undefined)	8.2% (active)
COc1ccc(C2CNC(=O)C2)cc1OC1CCCC1 (centres undefined)	5.2% (active)
NC(=O)c1ccc2[nH]ccc2c1	-15.5%
CC(C)NCC(O)COc1cccc2[nH]ccc12 (centres undefined)	8% (active)
CCN1CCC[C@H]1CNC(=O)c1c(O)c(Cl)cc(Cl)c1OC	14.4% (active)
Cn1ncc(S(=O)(=O)Cc2ccccc2)c(Br)c1=O	11.5% (active)
N[C@@H](Cc1ccc(O)c(O)c1)C(=O)O	43.6% (active)
OCC1O[C@H](O)C(Cl)C(O)C1O (some centres undefined)	23.9% (active)
COc1ccc2c(c1OC)C(=O)O[C@@H]2[C@H]1c2c(cc3c(c2OC)OCO3)CCN1C	14.1% (active)
CC(C)C[C@H](NC(=O)[C@H](O)[C@H](N)Cc1ccccc1)C(=O)O	-3.8%
CC(C)Cc1ccc([C@H](C)C(=O)O)cc1	5.1% (active)
O=c1[nH]c2cc([N+](=O)[O-])c([N+](=O)[O-])cc2[nH]c1=O	87% (active)
